The results in this text go back to paper PMC5540273 (PLoS ONE, 2017).

For one assay, the system named is T1, p38-alpha.
T1 construct: gene MAPK14

The subject of the next assay is AAK1. Particulars: concentration: 1 μM, replicates: in singlicate; n = 1.
The test system of the next assay is ABL1-nonphosphorylated. Particulars: concentration: 1 μM, replicates: in singlicate; n = 1.
In another assay the test system is ABL1-phosphorylated. The note with it: concentration: 1 μM, replicates: in singlicate; n = 1.
Another assay concerns ABL2. The note with it: concentration: 1 μM, replicates: in singlicate; n = 1.
In the next assay the test system is ACVR1B. The note with it: concentration: 1 μM, replicates: in singlicate; n = 1.
The next assay deals with T2, YSK4.
T2 construct: gene MAP3K19

The next assay has as its system T3, YANK2.
T3 construct: gene STK32B

The subject of a further assay is T4, p38-beta.
T4 construct: gene MAPK11

Molecules are shown by their SMILES. Bounds are passed on as bounds.
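For %Inh in this document: KINOMEscan kinase panel screen.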
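For Kd in this document: kd values determined as follow-up on hits from a single-replicate KINOMEscan panel screen.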

Broadly, the Kd is a measure of binding affinity in units of concentration. A low value points to tighter binding. Consider `FC(F)(F)c1ccccc1-c1cc(-c2c[nH]nc2-c2ccccn2)ccn1` [GW679396], for which the Kd in the assay on p38-alpha came to 310 nM. For the same compound, the “%Inh” value is on record as 21% in the assay with AAK1; 0% in the assay on ABL1-nonphosphorylated; 0% with ABL1-phosphorylated; 1% with ABL2; 0% in the assay with ACVR1B.
On to `Cc1cnc(N)c(/C=C/c2cncc(C(=O)NCCc3ccc(Cl)cc3Cl)c2)c1.Cl` [GSK190937], for which the “%Inh” value in the assay with AAK1 is 19%; in the assay on ABL1-nonphosphorylated, 39%; in the assay with ABL1-phosphorylated it was 0%; with ABL2, 11%; in the assay with ACVR1B, 0%.
Regarding `CNc1cc(-c2ccc3c(N)n[nH]c3c2)nc(N)n1` [GSK2224810], the “%Inh” value with AAK1 is recorded as 64%; with ABL1-nonphosphorylated it was 0%; in the assay with ABL1-phosphorylated, 0%; with ABL2, 0%; with ACVR1B, 21%.
`Fc1ccc(-c2nc3n(c2-c2ccncc2)CCS3)cc1` [GI98581] returned a Kd in the assay with p38-alpha of 130 nM. Also, the “%Inh” value came to 1% in the assay with AAK1; 0% in the assay with ABL1-nonphosphorylated; 0% in the assay on ABL1-phosphorylated; 9% with ABL2; 15% in the assay with ACVR1B.
Turning to `Cn1cnc2c(N)ncnc21` [SKF-97623], the “%Inh” value is 0% with AAK1; 21% in the assay with ABL1-nonphosphorylated; 0% with ABL1-phosphorylated; 2% with ABL2; 0% in the assay with ACVR1B.
In the case of `COc1nccc(-c2c(-c3ccc(F)cc3)ncn2CCCN2CCOCC2)n1` [SB-282852], the affinity in the assay on p38-alpha, expressed as Kd, was 160 nM. Besides, the “%Inh” value with AAK1 was found to be 0%; with ABL1-nonphosphorylated it was 55%; in the assay on ABL1-phosphorylated, 41%; in the assay on ABL2, 49%; in the assay with ACVR1B, 0%.
`Fc1ccc(-c2nn3cccc(F)c3c2-c2ccncc2)cc1` [GW475620] gave a Kd in the assay with p38-alpha of 140 nM. Further, the “%Inh” value with AAK1 is reported as 13%; in the assay on ABL1-nonphosphorylated, 0%; in the assay with ABL1-phosphorylated, 0%; in the assay on ABL2 it was 2%; in the assay on ACVR1B, 23%.
Take `Nc1ncnc2occ(-c3ccc4c(c3)CCN4C(=O)Cc3cc(F)ccc3F)c12` [GSK2645446]: the “%Inh” value in the assay on AAK1 was 53%; with ABL1-nonphosphorylated it was 27%; with ABL1-phosphorylated, 3%; in the assay on ABL2, 13%; in the assay on ACVR1B it was 0%.
As for `Cc1ccc(NC(=O)Nc2ccccc2)cc1-c1ccc(C(=O)Nc2ccncc2)cc1` [GSK1398471], the dissociation constant (Kd) in the assay on YSK4 was 71 nM. Moreover, the “%Inh” value in the assay on AAK1 is listed as 8%; in the assay on ABL1-nonphosphorylated it was 0%; with ABL1-phosphorylated, 0%; in the assay on ABL2, 16%; with ACVR1B, 0%.
As to `CNCc1ccc2nc(NC(=O)c3ccc(C(C)(C)C)cc3)cn2c1`, the Kd in the assay with p38-alpha was > 10000 nM. The “%Inh” value with AAK1 stood at 0%; in the assay on ABL1-nonphosphorylated it was 13%; with ABL1-phosphorylated, 12%; in the assay with ABL2 it was 1%; in the assay on ACVR1B, 0%.
In the case of `CN1c2ccc(-c3ccc(C(N)=O)cc3)cc2-c2[nH]ncc2S1(=O)=O`, the “%Inh” value with AAK1 was determined as 39%; in the assay with ABL1-nonphosphorylated, 36%; with ABL1-phosphorylated, 9%; in the assay on ABL2, 0%; in the assay with ACVR1B it was 3%.
Turning to `Cc1ccc(NC(=O)Nc2ccccc2F)cc1-c1ccc(C(=O)Nc2ccncc2)cc1` [GSK1398477], the Kd in the assay on YSK4 came to 1500 nM. Further, the “%Inh” value in the assay on AAK1 worked out at 28%; with ABL1-nonphosphorylated, 7%; with ABL1-phosphorylated, 0%; with ABL2, 31%; in the assay with ACVR1B, 3%.
The compound `Nc1cccc(-c2ccc3c(N)n[nH]c3c2)n1` [GSK2192730] returned a Kd in the assay on YSK4 of 130 nM. For the same compound, the “%Inh” value was 56% with AAK1; 10% in the assay on ABL1-nonphosphorylated; 0% in the assay on ABL1-phosphorylated; 0% in the assay with ABL2; 0% in the assay on ACVR1B.
In the case of `Cn1cncc1C(=O)NC1CCN(c2ccnc(Nc3ccc(F)cc3)n2)C1` (centres unmarked) [GSK1379717], the Kd in the assay with ZAK is > 10000 nM. Besides, the “%Inh” value is on record as 31% in the assay with AAK1; 0% with ABL1-nonphosphorylated; 4% with ABL1-phosphorylated; 0% with ABL2; 0% in the assay on ACVR1B.
For `CC[C@@H]1CO[C@H](C(=O)Nc2ccccc2)CN1c1cc(-c2ccc3c(N)n[nH]c3c2)nc(NC)n1` [GSK2376236], the “%Inh” value in the assay with AAK1 is recorded as 19%; in the assay on ABL1-nonphosphorylated, 0%; in the assay with ABL1-phosphorylated, 0%; with ABL2, 0%; in the assay with ACVR1B it was 0%.
`COC(=O)C(Cc1ccccc1)NC(=O)NC1CCN(c2ccnc(Nc3ccc(F)cc3)n2)C1` (centres unmarked) [GSK1379714] returned a Kd with YSK4 of 1400 nM. Moreover, the “%Inh” value with AAK1, in the assay with ABL1-nonphosphorylated, in the assay with ABL1-phosphorylated, with ABL2 and in the assay with ACVR1B was 0% each time.
As to `Cc1c(Cn2c(C)c(C)n3c(=O)cc(N4CCOCC4)nc23)cccc1C(F)(F)F` [GSK2328680], the “%Inh” value in the assay on AAK1 is listed as 0%; in the assay on ABL1-nonphosphorylated, 0%; with ABL1-phosphorylated, 0%; with ABL2 it was 11%; in the assay with ACVR1B, 20%.
On to `COC(=O)C(NC(=O)NC1CCN(c2ccnc(Nc3ccc(F)cc3)n2)C1)c1ccccc1` (centres unmarked) [GSK1379712], for which the “%Inh” value in the assay on AAK1 is on record as 5%; in the assay with ABL1-nonphosphorylated, 0%; in the assay with ABL1-phosphorylated it was 0%; with ABL2, 0%; in the assay on ACVR1B, 0%.
As for `Nc1nccc(-c2c(-c3ccc(F)cc3)ncn2C2CCN(Cc3ccccc3)CC2)n1` [SB-219980], in the assay on p38-alpha, the Kd is 46 nM. Further, the “%Inh” value with AAK1, in the assay with ABL1-nonphosphorylated, with ABL1-phosphorylated, with ABL2 and in the assay with ACVR1B was 0% each time.
Compound `O=C(Nc1n[nH]c2cc(-c3ccsc3)ccc12)C1CC1` [SB-732932] gave a Kd with YSK4 of 120 nM. Besides, the “%Inh” value was found to be 56% with AAK1; 47% in the assay with ABL1-nonphosphorylated; 11% in the assay on ABL1-phosphorylated; 18% in the assay with ABL2; 21% in the assay with ACVR1B.
Take `COc1ccc(CSc2nnc(-c3ccc4nccn4c3)o2)cc1C(F)(F)F`: the Kd with YSK4 came out at 22 nM. The “%Inh” value with AAK1 is 16%; with ABL1-nonphosphorylated, 28%; in the assay on ABL1-phosphorylated, 13%; in the assay with ABL2, 21%; in the assay with ACVR1B, 23%.
Take `COc1cccc(NC(=O)Nc2ccc(C)c(-c3ccc(C(=O)Nc4ccncc4)cc3)c2)c1` [GSK1398474]: the “%Inh” value with AAK1 worked out at 0%; in the assay with ABL1-nonphosphorylated it was 4%; in the assay with ABL1-phosphorylated, 0%; in the assay on ABL2 it was 21%; in the assay on ACVR1B, 0%.
On to `O=C1NC(=O)C(c2ccc(Cl)cc2)=C1Nc1cccc(Cl)c1` [SB-317651], for which the “%Inh” value in the assay on AAK1 is given as 0%; in the assay on ABL1-nonphosphorylated it was 47%; with ABL1-phosphorylated, 0%; with ABL2, 0%; in the assay with ACVR1B it was 0%.
Regarding `Cc1cccc2c(-c3ccncn3)c(-c3ccc(F)cc3)nn12` [GW515532], the affinity in the assay on p38-alpha, expressed as Kd, was 1300 nM. For the same compound, the “%Inh” value came to 0% in the assay on AAK1; 0% in the assay on ABL1-nonphosphorylated; 0% with ABL1-phosphorylated; 2% in the assay with ABL2; 2% with ACVR1B.
Consider `CCn1c(-c2ccccc2)nc2cnccc21` [SB-733416], for which the “%Inh” value is given as 0% with AAK1; 0% in the assay with ABL1-nonphosphorylated; 13% in the assay on ABL1-phosphorylated; 5% with ABL2; 0% in the assay on ACVR1B.
In the case of `CNc1nc(-c2ccc3c(N)n[nH]c3c2)cc(N2C[C@@H](C(=O)Nc3ccccc3)CC[C@H]2C)n1` [GSK2298859], the Kd in the assay with YANK2 came out at 220 nM. Moreover, the “%Inh” value is listed as 12% in the assay on AAK1; 1% with ABL1-nonphosphorylated; 0% in the assay with ABL1-phosphorylated; 2% in the assay with ABL2; 0% with ACVR1B.
With `CNc1nc(-c2ccc3c(N)n[nH]c3c2)cc(N2C[C@@H](C(=O)NC3CCCCC3)OC[C@H]2C)n1` [GSK2375584], the “%Inh” value in the assay with AAK1 was 40%; in the assay with ABL1-nonphosphorylated it was 6%; in the assay with ABL1-phosphorylated, 0%; in the assay on ABL2, 3%; in the assay with ACVR1B, 0%.
Turning to `COc1ccc(Nc2nccc(N3CCC(NC(=O)c4cc5ccccc5s4)C3)n2)cc1` (centres unmarked) [GSK1379738], the “%Inh” value in the assay on AAK1 is given as 73%; with ABL1-nonphosphorylated it was 0%; in the assay on ABL1-phosphorylated, 0%; in the assay on ABL2, 1%; with ACVR1B it was 0%.
In the assay on p38-alpha, `Cc1ccccc1-c1cc(-c2c[nH]nc2-c2ccccn2)ccn1` [GW680061] displayed a Kd of 130 nM. For the same compound, the “%Inh” value in the assay with AAK1 was determined as 0%; in the assay on ABL1-nonphosphorylated, 0%; in the assay on ABL1-phosphorylated, 0%; in the assay on ABL2, 17%; in the assay on ACVR1B it was 0%.
The compound `CNC(=O)c1ccc(C)c(-n2c(C)cc(OCc3ccc(F)cc3F)c(Br)c2=O)c1` displayed a Kd with p38-beta of 120 nM. Besides, the “%Inh” value turned out to be 0% with AAK1; 0% with ABL1-nonphosphorylated; 0% in the assay with ABL1-phosphorylated; 0% in the assay on ABL2; 7% in the assay with ACVR1B.
As to `Fc1ccc(-c2nc[nH]c2-c2ccncc2)cc1` [SB-217360], the dissociation constant (Kd) with p38-alpha amounted to 67 nM. In addition, the “%Inh” value in the assay with AAK1 was 0%; with ABL1-nonphosphorylated, 4%; in the assay on ABL1-phosphorylated, 33%; in the assay on ABL2, 0%; in the assay with ACVR1B, 13%.
Regarding `COc1ccc(-c2coc3ccc(-c4nnc(C)o4)cc23)cc1`, the “%Inh” value in the assay with AAK1 is 0%; in the assay with ABL1-nonphosphorylated it was 32%; with ABL1-phosphorylated, 7%; in the assay with ABL2, 0%; in the assay with ACVR1B it was 12%.
For the compound `Cc1ccc(NC(=O)Nc2ccc(Cl)c(C(F)(F)F)c2)cc1-c1ccc(C(=O)Nc2ccncc2)cc1` [GSK1398470], the Kd was found to be 310 nM with p38-alpha and 90 nM in the assay with p38-beta. The “%Inh” value with AAK1 is 3%; in the assay on ABL1-nonphosphorylated it was 1%; in the assay on ABL1-phosphorylated, 0%; in the assay on ABL2, 34%; in the assay with ACVR1B, 5%.
Turning to `O=C(Nc1n[nH]c2nc(-c3cccs3)c(Br)cc12)C1CC1` [SB-735297], in the assay on YSK4, the equilibrium dissociation constant (Kd) is 200 nM. Moreover, the “%Inh” value with AAK1 came out at 10%; in the assay on ABL1-nonphosphorylated, 52%; with ABL1-phosphorylated it was 30%; with ABL2, 0%; with ACVR1B it was 0%.
